The sample as a whole holds a higher share of hits than the screen did. The hit rate among all sequences tested is not known here.
What follows are sequences tested on T1, Caupolican (Caup) homeodomain DNA-binding domain (assay: PBM E-score (8-mer, recovered from the published 9-mer minima) (E-score (dimensionless, -0.5 to 0.5)); Drosophila protein; higher = stronger relative binding preference, active = 0.31 or more).
T1 sequence: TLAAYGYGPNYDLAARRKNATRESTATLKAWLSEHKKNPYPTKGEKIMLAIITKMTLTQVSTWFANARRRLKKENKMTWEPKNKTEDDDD
Protocol: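 Protein binding microarray (PBM): in vitro transcribed/translated Caupolican (Caup) homeodomain DNA-binding domain (residues 214-303) applied at 100 nM to a universal 8-mer PBM array (Agilent AMADID 015681). The 8-mer enrichment score (E-score, range -0.5 to 0.5) was computed, and each 9-mer score is the minimum E-score of its two constituent 8-mers. The E-score is the same for a 9-mer and its reverse complement; 0.31 is the stated binding threshold.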

| Sequence | PBM E-score |
| --- | --- |
| ATGAAAAA | 0.0536 (inactive) |
| ATGTTATC | 0.351 (active) |
| CAGGTCGG | -0.0619 (inactive) |
| GAACAACA | 0.292 (inactive) |
| AAAGGTCT | -0.0899 (inactive) |
| ACATGTGG | 0.308 (inactive) |
| AATACATC | 0.294 (inactive) |
| ATATGATC | 0.134 (inactive) |
| ACAATGGC | 0.0838 (inactive) |
| CATAGTGA | 0.155 (inactive) |
| GAGTGTAC | 0.121 (inactive) |
| AGTACGGA | -0.0156 (inactive) |
| CAAATACA | 0.245 (inactive) |
| AATGTCCC | 0.0508 (inactive) |
| AACAATGT | 0.345 (active) |
| TCATGCCA | 0.0318 (inactive) |
| GACAACGA | 0.179 (inactive) |
| AACATAAC | 0.318 (active) |
| CTGTTGTA | 0.273 (inactive) |
| CGACCCGA | -0.151 (inactive) |
| TTACACAA | 0.311 (active) |
| CCGTGTGA | 0.0813 (inactive) |
| TGTACACA | 0.407 (active) |
| GCGGTTCA | -0.101 (inactive) |
| CCAGTCAG | -0.104 (inactive) |
| ATATTACC | 0.186 (inactive) |

| Sequence | PBM E-score |
| --- | --- |
| CGCCCCTA | -0.159 (inactive) |
| CACTCTTC | 0.0141 (inactive) |
| CTAGAATC | 0.0169 (inactive) |
| TCGCAACA | 0.0932 (inactive) |
| CATGTACG | 0.409 (active) |
| CAACTTGA | 0.0844 (inactive) |
| CCGGGTGC | -0.287 (inactive) |
| GAAGTGAC | 0.0523 (inactive) |
| ACGACATG | ≥ 0.416 (active) |
| CGTCGTCA | -0.0203 (inactive) |
| GAGAACGC | -0.0756 (inactive) |
| GATCGGCA | -0.0784 (inactive) |
| ACATGCTC | 0.334 (active) |
| GCACAACA | 0.211 (inactive) |
| CCTGTAAA | 0.131 (inactive) |
| ATTACACA | ≥ 0.332 (active) |
| TCATGGAA | 0.0375 (inactive) |
| AACCTATT | 0.0185 (inactive) |
| TACAAACA | ≥ 0.368 (active) |
| AGACATAG | 0.164 (inactive) |
| CGTGTATA | 0.321 (active) |
| CTAGCGTA | -0.0972 (inactive) |
| AGTCTAAG | 0.0473 (inactive) |
| AGCACTAA | -0.00029 (inactive) |
| ATGTATAG | 0.276 (inactive) |
| GGTAGCGA | -0.0452 (inactive) |

| Sequence | PBM E-score |
| --- | --- |
| CACCGAAC | 0.0165 (inactive) |
| CTGTATCA | 0.15 (inactive) |
| ATACATAG | 0.292 (inactive) |
| ATGTCACA | 0.39 (active) |
| ACACACGT | 0.254 (inactive) |
| TCCTGTAA | 0.2 (inactive) |
| CTGTGAAG | -0.0616 (inactive) |
| GACAAATA | 0.218 (inactive) |
| GTGTTGCA | 0.184 (inactive) |
| GGCTAAAC | -0.0281 (inactive) |
| CAACTACA | 0.287 (inactive) |
| ACACGATC | 0.254 (inactive) |
| CTGAAATA | 0.0494 (inactive) |
| CGTATCAC | 0.101 (inactive) |
| CAAACATC | 0.23 (inactive) |
| CGCTAATC | -0.0282 (inactive) |
| ATTTACAA | 0.361 (active) |
| CACACTGC | -0.0174 (inactive) |
| CTTGTCTA | 0.281 (inactive) |
| GTTATGTA | 0.276 (inactive) |
| CCTGAGCG | -0.215 (inactive) |
| CTGTAATA | 0.193 (inactive) |
| TCAGTTAA | 0.0667 (inactive) |
| GAGAACAC | 0.236 (inactive) |
| ATTTGTAA | 0.277 (inactive) |
| AAGGTCAA | 0.00315 (inactive) |

| Sequence | PBM E-score |
| --- | --- |
| CTACAAGC | 0.29 (inactive) |
| TATTCTCA | 0.0911 (inactive) |
| CCCTTGTA | 0.337 (active) |
| TACATATA | 0.379 (active) |
| AGCTTCCC | -0.188 (inactive) |
| CACAAGAC | 0.0913 (inactive) |
| AATGTAGG | 0.116 (inactive) |
| GACACAAC | 0.216 (inactive) |
| AGACATGG | 0.329 (active) |
| ACATGCAA | 0.323 (active) |
| CACGAAAG | 0.0338 (inactive) |
| CAGCACGG | -0.0332 (inactive) |
| AGTTGTTA | 0.266 (inactive) |
| TACATTCA | 0.232 (inactive) |
| GACATATC | 0.256 (inactive) |
| ACGATTTG | 0.11 (inactive) |
| CGCGAACG | -0.0783 (inactive) |
| GCTCGTGA | -0.064 (inactive) |
| AGCATACA | 0.202 (inactive) |
| CTGATTAC | 0.231 (inactive) |
| TACAGAAA | 0.17 (inactive) |
| AATGATAA | 0.141 (inactive) |
| ATGTTAAG | 0.283 (inactive) |
| AATTACAA | 0.396 (active) |
| CCGCGTCA | -0.126 (inactive) |
| ACACGGAA | 0.291 (inactive) |

| Sequence | PBM E-score |
| --- | --- |
| CTGATGTC | 0.212 (inactive) |
| CGGTTACA | 0.183 (inactive) |
| AACAACCA | ≥ 0.324 (active) |
| CCGTGTCC | 0.218 (inactive) |
| CGGGAGCA | -0.149 (inactive) |
| AACAATGG | 0.198 (inactive) |
| AAGTGAGA | -0.0758 (inactive) |
| GAACATTA | 0.219 (inactive) |
| CCGAAATC | -0.0715 (inactive) |
| ACAAGGTC | 0.298 (inactive) |
| GCATTTAA | 0.11 (inactive) |
| ATCATAAC | 0.156 (inactive) |
| AGACCCCT | -0.143 (inactive) |
| CGAGGTCA | -0.0898 (inactive) |
| AAAATGTC | 0.217 (inactive) |
| CATGTAGA | 0.391 (active) |
| AACAAAGA | 0.0783 (inactive) |
| ACTACAAG | ≥ 0.378 (active) |
| GTCAACGA | 0.118 (inactive) |
| AAGCATGG | 0.00906 (inactive) |
| AATGTTGG | 0.115 (inactive) |
| ACCTACCT | -0.066 (inactive) |
| CACGACCA | 0.098 (inactive) |
| CATACAAG | 0.3 (inactive) |
| AGACGGAC | -0.0361 (inactive) |
| ACAAGATA | 0.342 (active) |

| Sequence | PBM E-score |
| --- | --- |
| AACAAATG | 0.174 (inactive) |
| CATCCTGA | 0.007 (inactive) |
| TACAAGCA | ≥ 0.384 (active) |
| ATGTTAAT | 0.352 (active) |
| AAACATGA | 0.409 (active) |
| GAATGTCC | 0.145 (inactive) |
| AGTGTACG | 0.152 (inactive) |
| AATACAAT | 0.226 (inactive) |
| ATAGTCCG | 0.00249 (inactive) |
| ACAAAAAC | 0.117 (inactive) |
| GAAAAAGA | -0.0311 (inactive) |
| CTCTTTTC | -0.1 (inactive) |
| AAAGTATT | 0.131 (inactive) |
| GGCAAGTA | 0.101 (inactive) |
| CGATAACA | 0.244 (inactive) |
| AACAACTC | 0.167 (inactive) |
| GTTGTTTA | 0.343 (active) |
| ATACATTC | ≥ 0.314 (active) |
| CTTCCGCA | -0.0665 (inactive) |
| AACACACT | 0.256 (inactive) |
| GATATACA | 0.263 (inactive) |
| AACCTTAA | -0.0003 (inactive) |
| TATTGTCA | 0.225 (inactive) |
| GACATGCA | 0.394 (active) |
| CATTTACA | 0.239 (inactive) |
| ATGTTGAG | 0.132 (inactive) |

| Sequence | PBM E-score |
| --- | --- |
| ATGTCATC | 0.306 (inactive) |
| GAACATCA | 0.259 (inactive) |
| AGCGGCGG | -0.225 (inactive) |
| ACCTGTAT | 0.222 (inactive) |
| CTTCAGTC | -0.0898 (inactive) |
| AACACGTC | 0.299 (inactive) |
| CATGTTAC | 0.42 (active) |
| CCTTCTAC | -0.131 (inactive) |
| ACATATTC | 0.329 (active) |
| CGGGATCC | -0.132 (inactive) |
| CATGAACG | 0.0839 (inactive) |
| GATACAGA | 0.164 (inactive) |
| CGGATGGC | -0.0761 (inactive) |
| ATTTTCCC | -0.00887 (inactive) |
| CTTGTTAA | 0.327 (active) |
| AAGTAATA | 0.134 (inactive) |
| CGCGCTAG | -0.142 (inactive) |
| GAACATCC | 0.295 (inactive) |
| TACTTTAA | 0.115 (inactive) |
| CTACAGGA | 0.245 (inactive) |
| ACTAGCGC | -0.134 (inactive) |
| AACTACAC | 0.355 (active) |
| GATGCCAA | -0.0306 (inactive) |
| CCTGTATA | 0.142 (inactive) |
| AGCACACG | 0.042 (inactive) |
| CGCATGCC | -0.0847 (inactive) |

| Sequence | PBM E-score |
| --- | --- |
| GCTGTCAA | 0.057 (inactive) |
| ACAAATGT | ≥ 0.311 (active) |
| GATATTGA | 0.0675 (inactive) |
| ACTCAGCA | 0.0319 (inactive) |
| AGCACACA | 0.0184 (inactive) |
| GCGTGTTA | 0.284 (inactive) |
| TCACACAA | 0.193 (inactive) |
| TCATATAA | 0.184 (inactive) |
| GTCGTTCA | 0.0698 (inactive) |
| AAGTTATG | 0.185 (inactive) |
| CATCATGA | 0.11 (inactive) |
| AATACACC | 0.292 (inactive) |
| TGTTACAA | 0.42 (active) |
| ATGATGTC | 0.312 (active) |
| TAAACATA | ≥ 0.367 (active) |
| AACAAGAC | 0.335 (active) |
| GGTGTTAA | 0.18 (inactive) |
| ACATATAT | 0.343 (active) |
| AAACGTGA | 0.0748 (inactive) |
| GCCGTATA | 0.0675 (inactive) |
| GTGATTCA | 0.0823 (inactive) |
| CGAACACA | 0.167 (inactive) |
| CAATACAA | 0.261 (inactive) |
| AACAAGCT | 0.312 (active) |
| GCGACAGA | 0.0849 (inactive) |
| AACCAACT | 0.143 (inactive) |

| Sequence | PBM E-score |
| --- | --- |
| GTATGTCA | 0.345 (active) |
| CCGTGTTC | ≥ 0.382 (active) |
| CACGTACA | 0.261 (inactive) |
| AATACACT | 0.192 (inactive) |
| GCCGGGGA | -0.241 (inactive) |
| CTGTCATA | 0.246 (inactive) |
| AATGTCGC | 0.191 (inactive) |
| TGCATGAA | 0.126 (inactive) |
| CCTGTTTC | 0.17 (inactive) |
| CATACACC | 0.15 (inactive) |
| CACGGTCC | -0.0957 (inactive) |
| TACAATGA | 0.266 (inactive) |
| GATAGATC | 0.0307 (inactive) |
| AACATAAG | 0.268 (inactive) |
| ATTTTACA | 0.305 (inactive) |
| CCGTTCTC | -0.0675 (inactive) |
| AAATACAC | 0.312 (active) |
| AATGTAGC | 0.0881 (inactive) |
| CGACGGAC | 0.00364 (inactive) |
| GGATGTTA | 0.204 (inactive) |
| CGACGATC | 0.00125 (inactive) |
| ACTACAGC | 0.149 (inactive) |

From the supplement of paper PMC3724861
